Compounds without any hit were thinned out: in the full panel of roughly 83,000, 20% have a hit.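 Each cell line was grown in a 96-well plate and treated with one concentration of compound for 48 hours. Values below 10 were considered active.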 Unmarked numbers belong to inactive results. Active and inactive are the calls of the source.
Assays:
Experiment in all cases: NCI-60 one-dose screen, 48 h (100 = growth as untreated, 0 = no growth, -100 = all killed)
Settings in all cases: 10 µM unless noted
[1] = tested on: NCI-H23 lung
[2] = tested on: NCI-H226 lung
[3] = tested on: NCI-H322M lung
[4] = tested on: HOP-62 NSCLC
[5] = tested on: NCI-H460 lung
[6] = tested on: HOP-92 NSCLC
[7] = tested on: NCI-H522 lung
[8] = tested on: A549/ATCC NSCLC
[9] = tested on: 786-0 renal
[10] = tested on: COLO 205 colon
[11] = tested on: DU-145 prostate
[12] = tested on: K-562 leukemia
[13] = tested on: MALME-3M melanoma
[14] = tested on: MDA-MB-231 breast
[15] = tested on: RXF 393 renal
[16] = tested on: SF-268 CNS
[17] = tested on: SF-295 CNS
[18] = tested on: SF-539 CNS
[19] = tested on: UACC-257 melanoma
[20] = tested on: M14 melanoma

Compound	growth [1]	growth [2]	growth [3]	growth [4]	growth [5]	growth [6]	growth [7]	growth [8]	growth [9]	growth [10]	growth [11]	growth [12]	growth [13]	growth [14]	growth [15]	growth [16]	growth [17]	growth [18]	growth [19]	growth [20]
C#C[C@]1(O)CC[C@H]2[C@@H]3CC=C4c5nc(Nc6ccc(OC)cc6OC)sc5CC[C@]4(C)[C@H]3CC[C@@]21C	34.6%	24.2%	37%	-11.5% (active)	12.4%	10.4%	23%	9.68% (active)	-54.7% (active)	-43.2% (active)	39%	6.12% (active)	-21.8% (active)	1.72% (active)	-60% (active)	4.95% (active)	-66.3% (active)	-59.5% (active)	-20.3% (active)	-41.4% (active)
Cn1cc(-c2noc(C(=O)c3cn(C)c4ncc(Br)cc34)n2)c2ccccc21	97.7%	99.3%	91%	102%	99.8%	37.6%	91.6%	99.3%	91.3%	107%	100%	102%	80.5%	79.1%	104%	94.6%	101%	87.1%	96.7%	99.4%
Cn1cc(-c2nnc(-c3cn(C)c4ncc(Br)cc34)s2)c2cc(Br)ccc21	99.5%	91.8%	89.8%	93.1%	99.4%	57.2%	94.2%	94.4%	93.5%	105%	95.4%	97.8%	78.1%	67.2%	118%	90.9%	103%	81.5%	92.5%	97%
COc1ccc(C(=O)CSc2nnc(-c3cc(-c4ccccc4)nc4ccccc34)o2)cc1	109%	106%	99.7%	97.5%	106%	113%	102%	98%	106%	122%	110%	103%	96.7%	98.7%	122%	100%	102%	106%	105%	105%
Cc1ccc(S(=O)(=O)Oc2ccc(Br)cc2Br)cc1	88%	85.5%	91.2%	76.6%	97.2%	82.3%	82.1%	64%	86.6%	63.9%	78.1%	18.5%	92%	85%	87.9%	76.5%	69.3%	81.6%	81.4%	78.8%
COc1ccc(NC(=O)Nc2ccc(-c3cccnc3)cc2N2CCC(CO)CC2)cc1	27.1%	86.8%	59.1%	54%	60.1%	78.1%	25.2%	41%	30.8%	70%	55.3%	24.8%	67.2%	34.2%	13.1%	52.5%	32%	15.1%	46.6%	63.3%
CCCCC(CCCCCC(CCCC)C1NC(C)Cc2cc(OC)c(OC)cc21)C1NC(C)Cc2cc(OC)c(OC)cc21 (stereo not given)	-81.4% (active)	-77.8% (active)	-39.4% (active)	-97.2% (active)	-73.8% (active)	-57.8% (active)	-87.7% (active)	-80.9% (active)	-98.4% (active)	-96.9% (active)	-100% (active)	-76.8% (active)	-73.4% (active)	-67.4% (active)	-89.4% (active)	-88.6% (active)	-70.7% (active)	-95.8% (active)	-80.6% (active)	-90.2% (active)
CC1Cc2ccc(OCCN(C)C)cc2C1=O (stereo not given)	103%	99%	97.8%	96.4%	105%	82.1%	106%	88.9%	101%	105%	107%	100%	108%	112%	110%	103%	99.6%	99.5%	80%	99.4%
Nc1nc(Nc2ccccc2)c2ncn(Cc3cc4c(cc3Br)OCO4)c2n1	23.2%	29.4%	30.2%	11.3%	5.33% (active)	40%	-40.5% (active)	13.5%	20.3%	-38.3% (active)	18.2%	10.2%	74.7%	-5.1% (active)	22.9%	23.8%	14%	1.84% (active)	58.3%	15.7%
CCCCCCCCCCCCCCNC(=O)Nc1ccc(Cl)c(Cl)c1	-0.614% (active)	18.5%	108%	56.6%	86.6%	9.28% (active)	-7% (active)	77.8%	12.3%	31.7%	40.1%	100%	22.2%	27.7%	24.4%	46%	18.6%	51.1%	41.4%	49.2%
O=C(Nc1cccnc1)c1ccc2ccc3ccc(C(=O)Nc4cccnc4)nc3c2n1	23.1%	4.52% (active)	10.5%	9.18% (active)	1.69% (active)	23.9%	30.7%	22.1%	19.9%	13.2%	14.6%	17.1%	46.7%	25.2%	-50.4% (active)	15.9%	5.39% (active)	-6.56% (active)	30.8%	15.5%
COc1ccccc1S(=O)Nc1ccccc1 (stereo not given)	104%	102%	94.9%	124%	93.6%	98.5%	74.9%	74.4%	103%	117%	116%	104%	86.2%	92.5%	100%	100%	98.5%	109%	78.4%	111%
COc1ccc(/C=C2\N=C(Nc3ccccc3)N(NC(=O)c3ccccn3)C2=O)cc1	101%	98.1%	106%	107%	99.7%	95.8%	90%	99.1%	96.4%	115%	109%	81.1%	105%	94.6%	95.8%	101%	98.2%	98.3%	108%	101%
COc1ccc2c(c1)C(C)Cc1c(Cl)nc(C)nc1N2C (stereo not given)	25.8%	38.6%	58.8%	29.4%	12.3%	41.7%	-17% (active)	21.8%	38.2%	-20.9% (active)	34%	11.7%	80.7%	19%	-0.792% (active)	43.2%	7.77% (active)	4.64% (active)	78.1%	13.5%
O=[N+]([O-])c1cccc(/C=C/c2ccc3ccccc3n2)c1	85.8%	82.9%	74.3%	55.5%	77.1%	66.6%	47.5%	79.5%	70.4%	91.7%	71.4%	94.7%	68.5%	45.7%	62.1%	72.9%	53.2%	78.1%	74.8%	82.3%
